According to PubChem BioAssay (NCATS):
Inconclusive results are not listed. Active and inactive are the calls of the source. The call rests on the fitted dose curve; in most records, active means well fitted inhibition curve with a large enough effect; inconclusive means small, poorly fitted or top-dose-only effect; inactive means flat fitted curve, though single readings scatter.

Columns and labels:
PC49 = assay: qHTS profiling for inhibitors of Plasmodium falciparum proliferation (AID 504749);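 further: 0% = DMSO vehicle and full inhibition = artemisinin control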; conditions: P. falciparum in erythrocytes, SYBR Green DNA, 72 h; series mostly up to 28.7 µM
Outline: (§1)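 Readout was DNA-dye fluorescence from lysed cultures, ex 485/em 535 nm. Parasitized red cells had grown 72 h with compound; data scaled between 0.29 uM artemisinin and DMSO wells and corrected using vehicle-only plates.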

SC27B = assay: as above; conditions: P. falciparum in erythrocytes, SYBR Green DNA, 72 h; series mostly up to 28.7 µM
Outline: as §1

TAB109 = assay: as above; conditions: P. falciparum in erythrocytes, SYBR Green DNA, 72 h; series mostly up to 28.7 µM
Outline: as §1

TAB113 = assay: as above; conditions: P. falciparum in erythrocytes, SYBR Green DNA, 72 h; series mostly up to 28.7 µM
Outline: as §1

TAB165 = assay: as above; conditions: P. falciparum in erythrocytes, SYBR Green DNA, 72 h; series mostly up to 28.7 µM
Outline: as §1

CRL-7250 = normal cell line; assay: Cytotoxic Profiling of Annotated Libraries Using Quantitative High-Throughput Screening (AID 1296008); conditions: Five cell lines viability, CellTiter-Glo ATP luminescence, 48-72 h; active compounds read low; on max response: on the % scale 0 is the no-effect control and ±100 the full control effect
Outline: (§2)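 Cells exposed to compounds for 48 or 72 hr at 37 degrees Celsius. Viability read as ATP-coupled luminescence with CellTiter-Glo after 10 min at room temperature.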

HEK293 = assay: as above; conditions: Five cell lines viability, CellTiter-Glo ATP luminescence, 48-72 h; active compounds read low
Outline: as §2

HaCat = assay: as above; conditions: Five cell lines viability, CellTiter-Glo ATP luminescence, 48-72 h; active compounds read low
Outline: as §2

KB-3-1 = assay: as above; conditions: Five cell lines viability, CellTiter-Glo ATP luminescence, 48-72 h, active compounds read low
Outline: as §2

NIH3T3 [1] = assay: as above; conditions: Five cell lines viability, CellTiter-Glo ATP luminescence, 48-72 h; active compounds read low
Outline: as §2

HEK293T = assay: qHTS assay to identify novel small-molecules to repurpose for Merkel cell carcinoma treatment (AID 1296009); conditions: MCC and control cell lines, CellTiter-Glo viability, 72 h; at 44.8 µM (top of the series) unless noted
Outline: (§3)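 Cells were incubated with compound for 72 hr at 37 degree celsius before CellTiter-Glo addition. Luminescence was normalized with no-cell wells as full cytotoxicity and DMSO as baseline.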

MCC-13 = assay: as above; conditions: MCC and control cell lines, CellTiter-Glo viability, 72 h; series mostly up to 46 µM
Outline: as §3

MCC-26 = assay: as above; conditions: MCC and control cell lines, CellTiter-Glo viability, 72 h; series mostly up to 46 µM
Outline: as §3

MKL-1 = assay: as above; conditions: MCC and control cell lines, CellTiter-Glo viability, 72 h; series mostly up to 46 µM
Outline: as §3

MKL-2 = assay: as above; conditions: MCC and control cell lines, CellTiter-Glo viability, 72 h; series mostly up to 46 µM
Outline: as §3

UISO = assay: as above; conditions: MCC and control cell lines, CellTiter-Glo viability, 72 h; series mostly up to 46 µM
Outline: as §3

WaGa = assay: as above; conditions: MCC and control cell lines, CellTiter-Glo viability, 72 h; series mostly up to 46 µM
Outline: as §3

W2 = assay: qHTS profiling for inhibitors of Plasmodium falciparum proliferation (AID 504749);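 further: 0% = DMSO vehicle and full inhibition = artemisinin control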; conditions: P. falciparum in erythrocytes, SYBR Green DNA, 72 h; series mostly up to 28.7 µM
Outline: as §1

NIH3T3 [2] = assay: qHTS assay to identify novel small-molecules to repurpose for Merkel cell carcinoma treatment (AID 1296009); conditions: MCC and control cell lines, CellTiter-Glo viability, 72 h; at 44.8 µM (top of the series) unless noted
Outline: as §3
Further: nearly all actives have a fitted effect of over 60% in size.

CCCCCCCCCCCCCCCCC(C(=O)O)C(O)(CC(=O)O)C(=O)O (stereo not given)
inactive: Potency (PC49) | Potency (SC27B) | Potency (TAB109) | Potency (TAB113) | Potency (TAB165) | outcome (CRL-7250) | outcome (HEK293) | max response (HaCat) 2.76% | max response (KB-3-1) 6.88% | max response (NIH3T3 [1]) 0.574% | outcome (HEK293T) | outcome (MCC-13) | outcome (MCC-26) | outcome (MKL-1) | outcome (MKL-2) | outcome (UISO) | outcome (WaGa)

COc1ccc(-c2cc(=O)c3c(O)cc(O[C@@H]4O[C@H](CO[C@@H]5O[C@@H](C)[C@H](O)[C@@H](O)[C@H]5O)[C@@H](O)[C@H](O)[C@H]4O)cc3o2)cc1O
inactive: max response (CRL-7250) -26.4% | outcome (HEK293) | max response (HaCat) -10.9% | max response (KB-3-1) -15.8% | max response (NIH3T3 [1]) -0.449% | outcome (HEK293T) | outcome (MCC-13) | outcome (MCC-26) | outcome (MKL-1) | outcome (MKL-2) | outcome (UISO) | outcome (WaGa)

Cc1cc(NC(=O)C2=C(O)c3ccccc3S(=O)(=O)N2C)no1
inactive: Potency (PC49) | Potency (SC27B) | Potency (TAB109) | Potency (TAB113) | Potency (TAB165) | max response (CRL-7250) -9.44% | outcome (HEK293) | max response (HaCat) 1.12% | max response (KB-3-1) -4.98% | max response (NIH3T3 [1]) -3.38% | outcome (HEK293T) | outcome (MCC-13) | outcome (MCC-26) | outcome (MKL-1) | outcome (MKL-2) | outcome (UISO) | outcome (WaGa)

COc1cc(O)cc(O)c1
inactive: Potency (PC49) | Potency (SC27B) | Potency (TAB109) | Potency (TAB113) | Potency (TAB165) | outcome (CRL-7250) | outcome (HEK293) | max response (HaCat) -8.13% | max response (KB-3-1) -4.6% | max response (NIH3T3 [1]) -7.04% | outcome (HEK293T) | outcome (MCC-13) | outcome (MCC-26) | outcome (MKL-1) | outcome (MKL-2) | outcome (UISO) | outcome (WaGa)

Cc1ccsc1C(=CCCN1CCC[C@@H](C(=O)O)C1)c1sccc1C
inactive: Potency (PC49) | Potency (SC27B) | Potency (TAB109) | Potency (TAB113) | Potency (TAB165) | Potency (W2) | max response (CRL-7250) -7.41% | outcome (HEK293) | max response (HaCat) 3.8% | max response (KB-3-1) 3.88% | max response (NIH3T3 [1]) -5% | outcome (HEK293T) | outcome (MCC-13) | outcome (MCC-26) | outcome (MKL-1) | outcome (MKL-2) | outcome (UISO) | outcome (WaGa)

C[C@@H]1O[C@@H](OC[C@H]2O[C@@H](Oc3c(-c4ccc(O)c(O)c4)oc4cc(O)cc(O)c4c3=O)[C@H](O)[C@@H](O)[C@@H]2O)[C@H](O)[C@H](O)[C@H]1O
inactive: Potency (PC49) | Potency (SC27B) | Potency (TAB109) | Potency (TAB113) | Potency (TAB165) | Potency (W2) | max response (CRL-7250) -4.29% | outcome (HEK293) | max response (HaCat) 2.78% | max response (KB-3-1) 16.6% | max response (NIH3T3 [1]) -8.53% | outcome (HEK293T) | outcome (MCC-13) | outcome (MCC-26) | outcome (MKL-1) | outcome (MKL-2) | outcome (UISO) | outcome (WaGa)

OC(CCN1CCCC1)(c1ccccc1)C1CCCCC1 (stereo not given)
inactive: max response (CRL-7250) -24% | max response (HEK293) -13.4% | max response (HaCat) 3.13% | max response (KB-3-1) -9.13% | outcome (NIH3T3 [1]) | outcome (MCC-13) | outcome (MCC-26) | outcome (MKL-1) | outcome (MKL-2) | outcome (NIH3T3 [2]) | outcome (UISO) | outcome (WaGa)

CC(C)=CCC/C(C)=C/CO
inactive: Potency (PC49) | Potency (SC27B) | Potency (TAB109) | Potency (TAB113) | Potency (TAB165) | Potency (W2) | outcome (CRL-7250) | outcome (HEK293) | max response (HaCat) -2.14% | max response (KB-3-1) 8.27% | max response (NIH3T3 [1]) -13.7% | outcome (HEK293T) | outcome (MCC-13) | outcome (MCC-26) | outcome (MKL-1) | outcome (MKL-2) | outcome (UISO) | outcome (WaGa)

O=C(O)Cc1cn(-c2ccccc2)nc1-c1ccc(Cl)cc1
inactive: Potency (PC49) | Potency (SC27B) | Potency (TAB109) | Potency (TAB113) | Potency (TAB165) | Potency (W2) | max response (CRL-7250) 3.22% | outcome (HEK293) | max response (HaCat) -24% | max response (KB-3-1) 2.82% | max response (NIH3T3 [1]) 4.05% | outcome (HEK293T) | outcome (MCC-13) | outcome (MCC-26) | outcome (MKL-1) | outcome (MKL-2) | outcome (UISO) | outcome (WaGa)

CC(C(=O)O)c1ccc2c(c1)Cc1cccnc1O2 (stereo not given)
inactive: Potency (PC49) | Potency (SC27B) | Potency (TAB109) | Potency (TAB113) | Potency (TAB165) | Potency (W2) | max response (CRL-7250) -6.8% | outcome (HEK293) | max response (HaCat) -5.6% | max response (KB-3-1) -7.45% | max response (NIH3T3 [1]) -7.1% | outcome (HEK293T) | outcome (MCC-13) | outcome (MCC-26) | outcome (MKL-1) | outcome (MKL-2) | outcome (UISO) | outcome (WaGa)

NC(=O)c1ccc([N+](=O)[O-])cc1Cl
inactive: Potency (PC49) | Potency (SC27B) | max response (CRL-7250) 3.21% | max response (HEK293) -0.167% | max response (HaCat) -15.2% | max response (KB-3-1) 1.89% | outcome (NIH3T3 [1]) | outcome (MCC-13) | outcome (MCC-26) | outcome (MKL-1) | outcome (MKL-2) | outcome (NIH3T3 [2]) | outcome (UISO) | outcome (WaGa)

CC(C)C[C@@H](N)C(=O)O
inactive: Potency (PC49) | Potency (SC27B) | Potency (TAB109) | Potency (TAB113) | Potency (TAB165) | Potency (W2) | max response (CRL-7250) -5.17% | outcome (HEK293) | max response (HaCat) 4.82% | max response (KB-3-1) 12.7% | max response (NIH3T3 [1]) 4.91% | outcome (HEK293T) inactive [at 17.4 µM] | outcome (MCC-13) | outcome (MCC-26) | outcome (MKL-1) | outcome (MKL-2) | outcome (UISO) | outcome (WaGa)

O=C(O)CCCc1ccccc1
inactive: Potency (PC49) | Potency (SC27B) | Potency (TAB109) | Potency (TAB113) | Potency (TAB165) | Potency (W2) | max response (CRL-7250) 1.18% | outcome (HEK293) | max response (HaCat) 2.59% | max response (KB-3-1) 18.7% | max response (NIH3T3 [1]) -2.38% | outcome (HEK293T) | outcome (MCC-13) | outcome (MCC-26) | outcome (MKL-1) | outcome (MKL-2) | outcome (UISO) | outcome (WaGa)
